Data taken from PubChem BioAssay (NCI).
The panel holds about 83,000 compounds, 20% with a hit somewhere; the sample as a whole holds those more often.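 Testing used 96-well plates and a 48-hour single-concentration exposure. Example: -40 means 40% of the starting cells died.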 Activity calls are given as the source filed them. The calls were made as follows: active = growth percent below 10; inactive = the rest.

Key:
Assay in all cases: NCI-60 one-dose screen, 48 h (100 = growth as untreated, 0 = no growth, -100 = all killed)
Details in all cases: 10 µM unless noted
[1] = test system: NCI-H23 lung
[2] = test system: NCI-H226 lung
[3] = test system: NCI-H322M lung
[4] = test system: HOP-62 NSCLC
[5] = test system: NCI-H460 lung
[6] = test system: HOP-92 NSCLC
[7] = test system: NCI-H522 lung
[8] = test system: A549/ATCC NSCLC
[9] = test system: 786-0 renal
[10] = test system: COLO 205 colon
[11] = test system: DU-145 prostate
[12] = test system: K-562 leukemia
[13] = test system: MALME-3M melanoma
[14] = test system: MDA-MB-231 breast
[15] = test system: RXF 393 renal
[16] = test system: SF-268 CNS
[17] = test system: SF-295 CNS
[18] = test system: SF-539 CNS
[19] = test system: UACC-257 melanoma
[20] = test system: M14 melanoma

Measured: growth

CCCCNC1=C(OCC)C(=O)c2ccccc2C1=O
inactive: [1] 83.5% | [2] 105% | [3] 103% | [4] 125% | [5] 92.6% | [6] 74.5% | [7] 98.4% | [8] 99.2% | [9] 94.8% | [10] 116% | [11] 104% | [12] 126% | [13] 121% | [14] 98.9% | [15] 92.8% | [16] 97.3% | [17] 103% | [18] 112% | [19] 95.7% | [20] 95.5%

O=C(CCCCNC(=O)c1cc(=O)c(O)co1)Nc1ccccc1
active: [7] -5.93%
inactive: [1] 86.2% | [2] 102% | [3] 102% | [4] 118% | [5] 99.5% | [6] 59.1% | [8] 104% | [9] 101% | [10] 67.7% | [11] 104% | [12] 13.3% | [13] 43% | [14] 99% | [15] 55.5% | [16] 91% | [17] 102% | [18] 92.5% | [19] 88.7% | [20] 81.5%

NC(=O)c1ccc(NC(=O)c2oc3ccccc3c2-c2cnn(-c3ccccc3)c2)cc1
inactive: [2] 13.9% [50 µM] | [3] 23.7% [50 µM] | [7] 21.4% [50 µM] | [10] 19.9% [50 µM] | [12] 46% [50 µM] | [16] 27.4% [50 µM] | [17] 15.6% [50 µM] | [19] 47.3% [50 µM]
active: [1] -21.9% [50 µM] | [4] 5.91% [50 µM] | [5] 5.78% [50 µM] | [6] -27.3% [50 µM] | [8] 8.08% [50 µM] | [9] -26.8% [50 µM] | [11] 7.15% [50 µM] | [13] -7.76% [50 µM] | [14] -68% [50 µM] | [15] -29.1% [50 µM] | [18] -21.7% [50 µM] | [20] -0.698% [50 µM]

COc1cc(/C=C\c2cc(/C=C\c3ccc(O)c(OC)c3)n(C(=O)CNc3ccc(Cl)cc3)n2)ccc1O
active: [5] 6.98% | [7] 2.11% | [12] 6.99% | [15] 3.29% | [18] 8.34% | [20] 4.29%
inactive: [1] 24% | [2] 51.2% | [3] 39.2% | [4] 23.3% | [6] 66.9% | [8] 19.5% | [9] 15.7% | [10] 90.4% | [11] 27.7% | [13] 34.2% | [14] 43% | [16] 25.5% | [17] 72.8% | [19] 70.2%

COc1ccc(C2=NN(C(=O)c3cc(OC)c(OC)c(OC)c3)C(c3ccc(N(C)C)cc3)C2)cc1 (stereo not given)
inactive: [1] 26.4% | [2] 20.6% | [3] 48.3% | [4] 54.5% | [6] 21.6% | [8] 30% | [9] 13.6% | [11] 10.7% | [12] 44.2% | [13] 84% | [16] 46.6% | [19] 62.6%
active: [5] 3.74% | [7] -32.4% | [10] 5.9% | [14] 9.57% | [15] -18.5% | [17] 1.04% | [18] -37% | [20] 2.04%

Cc1ccc(C(=O)c2ccc(CC(=O)N/N=C/c3ccc(O)cc3O)n2C)cc1
inactive: [1] 42.4% | [2] 65.7% | [3] 38% | [4] 40.6% | [5] 21.1% | [6] 83.1% | [7] 55.5% | [8] 46.6% | [9] 43.4% | [10] 41.8% | [11] 51.3% | [12] 45% | [13] 48.6% | [14] 51.4% | [15] 49.7% | [16] 37.3% | [17] 47.2% | [18] 44.4% | [19] 68.3% | [20] 28.8%

CS(=O)(=O)Cc1cnc(C2OCCO2)s1
inactive: [1] 107% | [2] 96.4% | [3] 100% | [4] 113% | [5] 112% | [6] 82.4% | [7] 88.7% | [8] 94.8% | [9] 104% | [10] 116% | [11] 106% | [12] 125% | [13] 92.7% | [14] 109% | [15] 116% | [16] 93.1% | [17] 98% | [18] 94.7% | [19] 98.8% | [20] 99.9%

Cn1cc(-c2nonc2-c2c[nH]c3ccc(F)cc23)c2cc(Br)ccc21
inactive: [1] 52.7% | [2] 79.5% | [3] 44.9% | [4] 40.5% | [5] 19.8% | [6] 76% | [7] 14.8% | [8] 35.9% | [9] 45.9% | [10] 54% | [11] 50.2% | [13] 61% | [14] 34.9% | [15] 74.2% | [16] 49.9% | [17] 36.5% | [18] 67.8% | [19] 63.3% | [20] 36.5%
active: [12] 7.64%
